Laboratory results as given in PubChem BioAssay AID463173 (ICCB-Longwood Screening Facility, Harvard Medical School, 2010).
In all, about 52,000 compounds went through this assay and about 1,700 (3.3%) were called active. This is one part of a sample in which actives are shown more often than they occur. Rule as the data show it: active = survival mostly below about 52% (no sharp cut-off); inactive = mostly above about 56%.

The compounds below were run on Wild type (assay: growth inhibition of S. aureus wild type versus tarO mutant, primary screen, teichoic acid synthesis inhibitors, RN4220, OD600 (AID 463173)). Settings: S. aureus RN4220 wild type/DeltatarO growth, OD600, 18 h, active compounds read low, screened at 18.75 µg/mL (by protocol).

Row | SMILES | survival
1 | COC(=O)c1ccccc1NC(=O)NCCc1c(C)nn(C)c1C | 82% (inactive)
2 | Cc1ccc(-c2nc(-c3cc4cccc(OCc5cccc(C)c5)c4oc3=O)no2)cc1 | 71% (inactive)
3 | CCOC(=O)c1c(C)[nH]c(C)c1S(=O)(=O)N(C)CC(=O)Nc1cccc(C(F)(F)F)c1 | 69% (inactive)
4 | O=C(Nc1ccccc1)c1cccc(N2CCCC2=O)c1 | 110% (inactive)
5 | Cc1oc2c(C)c3oc(=O)c(CC(=O)N4CCCCC4)c(C)c3cc2c1C | 83% (inactive)
6 | CCOC(=O)Cn1nc(N2CCN(c3ccc(F)cc3)CC2)ccc1=O | 73% (inactive)
7 | Cc1ccc(NC(c2nnc(-c3ccccc3)o2)c2ccccc2F)c(Cl)c1 (stereo not given) | 91% (inactive)
8 | CCn1c(C(=O)NCc2cccc(Br)c2)cc2oc3ccccc3c21 | 7% (active)
9 | C=CCC1Cc2ccccc2C(CC=C)N1 (stereo not given) | 100% (inactive)
10 | CCOC(=O)c1c(S(=O)(=O)NCC(=O)N2CCN(c3ccccc3)CC2)c(C)n(C)c1C | 112% (inactive)
11 | Cc1ccc(S(=O)(=O)c2nc(-c3cccs3)oc2N2CCC(C)CC2)cc1 | -10% (active)
12 | COc1cccc(CNC(=O)CC(c2ccc(F)cc2)N2Cc3ccccc3C2=O)c1 (stereo not given) | 82% (inactive)
13 | CCOc1ccc(-c2cc3nc(C4CCN(C(=O)OC(C)(C)C)CC4)c(C(=O)Nc4ccc(C)c(F)c4)cn3n2)cc1 | 86% (inactive)
14 | Cc1ccc2oc3c(c(=O)c2c1)C(c1ccccc1F)N(CCCN1CCOCC1)C3=O (stereo not given) | 71% (inactive)
15 | COc1cccc(-c2cc(C(F)(F)F)nc(NCCc3ccccc3)n2)c1 | -7% (active)
16 | Cc1cccc(Nc2sc(C(=O)c3ccc(Cl)cc3)c(N)c2C(N)=O)c1 | 45% (inactive)
17 | CCc1ccc(-c2nc(CSCC(=O)NCc3ccc(C)cc3)c(C)o2)cc1 | 0% (active)
18 | Cc1cccc(NC(=O)C2CCN(S(=O)(=O)c3ccc4c(c3)CCCN4C(=O)C3CCC3)CC2)c1 | 74% (inactive)
19 | Clc1ccccc1CSc1nnc(C2CCNCC2)o1 | 95% (inactive)
20 | CCc1nc2ccccc2n1CCCCOc1ccc(Cl)cc1 | 2% (active)

Row | SMILES | survival
21 | COC(=O)c1ccccc1NC(=O)c1cc(-c2ccc(Cl)cc2)on1 | 71% (inactive)
22 | COc1ccc(S(=O)(=O)N(CC(=O)N2CCC(C)CC2)c2ccc(C)cc2)cc1 | 89% (inactive)
23 | Cc1nc2c(C(=O)NCc3ccccc3Cl)cnn2c(C)c1Cc1ccccc1 | 85% (inactive)
24 | CC(=O)C1=C(c2ccc(Cl)cc2)N(C(C)=O)n2c(nnc2C2CCCCC2)S1 | 85% (inactive)
25 | Cc1c(Cl)cccc1-n1ncc(C(=O)NC2CCCCC2)c1C1CCN(C(=O)OC(C)(C)C)CC1 | 75% (inactive)
26 | Cc1cccc(NC(=O)c2c(C)oc3ncn(CC(C)C)c(=O)c23)n1 | 71% (inactive)
27 | CCCN(Cc1cccs1)C(=O)Nc1ccc(Br)cc1F | 76% (inactive)
28 | O=C(CSc1ncc(-c2ccccc2)[nH]1)Nc1cccc(Br)c1 | 13% (inactive)
29 | COc1ccc(CCNC(c2ccc(F)cc2)c2nnc(-c3ccccc3Cl)o2)cc1OC (stereo not given) | 49% (inactive)
30 | CC1CCN(S(=O)(=O)c2ccc3c(c2)N(CC(=O)NCCN(C)C)C(=O)CO3)CC1 | 76% (inactive)
31 | CCOC(=O)c1c(NC(=O)c2ccc(C)cc2)sc2c1CCCCC2 | -1% (active)
32 | Cc1cn2c(=O)cc(COC(=O)c3ccc(NC(=O)c4ccc(F)cc4)cc3)nc2s1 | 70% (inactive)
33 | COc1ccc(-c2nc(CSCC(=O)NCc3ccccc3Cl)c(C)o2)cc1OC | 70% (inactive)
34 | COC(=O)c1ccc(NS(=O)(=O)c2ccc3[nH]c4c(c3c2)CCCCC4)cc1 | 119% (inactive)
35 | Cc1ccc(-c2nc3ccccc3o2)cc1NC(=O)c1cccc2c(Cl)cccc12 | 62% (inactive)
36 | Cc1ccc(Cl)cc1Nc1nc2ccccc2c2nncn12 | 92% (inactive)
37 | CCOC(=O)c1c(NC(=O)C2c3ccccc3Oc3ccccc32)sc2c1CCC(CC)C2 (stereo not given) | 65% (inactive)
38 | CCOc1ccc(NC(=O)NCCc2c(C)nn(C)c2C)cc1 | 60% (inactive)
39 | Cn1c(=O)n(C)c2cc(N3CCOCC3)c(NC(=O)c3ccc(C(C)(C)C)cc3)cc21 | 75% (inactive)
40 | CCCn1c2ccccc2c2cnn(CC(=O)NCC3CCN(Cc4ccc(C)cc4)CC3)c(=O)c21 | -1% (active)

Row | SMILES | survival
41 | Cc1cccc(C)c1-n1ncc(C(=O)NCCN2CCN(C)CC2)c1C1CCN(C(=O)OC(C)(C)C)CC1 | 0% (active)
42 | CCCCc1nc2ccccc2c(C(=O)O)c1C | 106% (inactive)
43 | O=C(Nc1cccc2c1CCCC2)N1CCOc2ccc(Cl)cc21 | 83% (inactive)
44 | COc1ccccc1NC(=O)CN(C)S(=O)(=O)c1cccc2cccnc12 | 117% (inactive)
45 | Cc1nn(CC(=O)NCCc2ccc(Cl)cc2)c(=O)c2cc3cc(F)ccc3n12 | 74% (inactive)
46 | Cc1ccccc1CNS(=O)(=O)c1csc(C(N)=O)c1 | 128% (inactive)
47 | COC(=O)c1cc2sc(C)cc2n1Cc1ccc(Br)cc1F | 76% (inactive)
48 | CCOc1ccc(-n2c(SCC(=O)Nc3ccc(F)cc3)nc3c([nH]c4ccccc43)c2=O)cc1 | 88% (inactive)
49 | COc1ccc(C2=C(Nc3ccc(C)c(C)c3)c3ccccc3C2=O)cc1 | 90% (inactive)
50 | CC(=O)Nc1ccc(NC(=O)C(Cc2ccccc2)N2Cc3ccccc3C2=O)cc1 (stereo not given) | 72% (inactive)
51 | Cc1ccc(-n2ncc3c(NCCC4=CCCCC4)ncnc32)cc1C | 131% (inactive)
52 | Cc1ccc(NC(=O)Cn2c(=O)n(-c3ccccc3)c(=O)c3ccc(C(=O)NCc4ccc5c(c4)OCO5)cc32)c(C)c1 | 138% (inactive)
53 | O=C1CC(c2ccccc2C(F)(F)F)c2c(c3ccccc3[nH]c2=O)O1 (stereo not given) | 69% (inactive)
54 | Cc1ccc(-c2nc3ccc(Cl)cn3c2Nc2ccc3c(c2)OCCO3)o1 | 88% (inactive)
55 | CCN(CC)CCN(C(=O)c1ccc(C(=O)OC)cc1)c1nc2ccc(Cl)cc2s1 | -6% (active)
56 | Cc1cc(C)cc(OC(C)C(=O)Nc2c(C(=O)c3ccccc3)oc3ccccc23)c1 (stereo not given) | -1% (active)
57 | COc1cc(NC(=O)Nc2nnc(N3CCCCCC3)s2)cc(OC)c1 | 78% (inactive)
58 | Oc1ccccc1-c1nc(/C=C/c2ccccc2Cl)no1 | 81% (inactive)
59 | O=C(Cn1cnc2nc3c(cc2c1=O)CCCC3)Nc1ccc(F)cc1Cl | 72% (inactive)
60 | Cc1ccc2c(c1)-c1nc(-c3ccc(Cl)cc3)cc(-c3coc4ccccc4c3=O)c1CO2 | 139% (inactive)
